Test results as given in a collection of fitness landscapes (doi:10.1016/j.celrep.2020.107928).
The full ranking holds about 81,000 sequences; the median of “one-hybrid fitness for binding parS DNA” is about -0.17, and the highest 2% start at about 0.51. This is one part of a sample in which the highest values are shown more often than they occur.

B1: Caulobacter ParB omega fusion; a variant is named by its letters at X, in order, B8GW30 (parent)
chain: MESVVVGEPGMSEGRRGLGRGLSALLGEVDAAPAQAPGEQLGGSREAPIEILQRNPDQPRRTFREEDLEDLSNSIREKGVLQPILVRPSPDTAGEYQIVAGERAWRAAQRAGLKTVPIMVRELDDLAVLEIGIIENVQRADLNVLEEALSYKVLMEKFERTQENIAQTIGKSXSHVANXMRLLXLPDEVQSYLVSGELTAXHARAIAAAADPVALAKQIIEGGLSVRETEALARKAPNLSAGKSKGGRPPRVKDTDTQALESDLSSVLGLDVSIDHRGSTGTLTITYATLEQLDDLCNRLTRGI

Variants of: B1
Experiment: one-hybrid fitness for binding parS DNA (scaled: cognate 1, non-cognate 0); higher = stronger binding
Details: with parS DNA site
Summary of the method: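 Pre- and post-selection plasmids were Illumina-sequenced, three replicate libraries were pooled, and any variant with under 10 reads was removed. The libraries were Caulobacter ParB with four specificity codons randomised, selected in E. coli USO through a HIS3 reporter whose site is 19 bp from the promoter. Cells grew 48 hours at 37°C on M9 without histidine, with 0.1 mM IPTG and 5 mM 3-AT. Fitness is the log change in variant-to-wild-type read ratio, rescaled against cognate and non-cognate.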

one-hybrid fitness for binding parS DNA, 0.344:
RMWM

one-hybrid fitness for binding parS DNA, 0.302:
RMDM

one-hybrid fitness for binding parS DNA, 0.716:
RCKY

one-hybrid fitness for binding parS DNA, 0.644:
RAKY

one-hybrid fitness for binding parS DNA, 0.888:
RHGS

one-hybrid fitness for binding parS DNA, 0.969:
RMNC
RFGS

one-hybrid fitness for binding parS DNA, 0.917:
RVFT
RMDG

one-hybrid fitness for binding parS DNA, 0.464:
RVFY

one-hybrid fitness for binding parS DNA, 0.719:
RNFS

one-hybrid fitness for binding parS DNA, 0.923:
RCST

one-hybrid fitness for binding parS DNA, 1.01:
RMYC
RMHG
RIVS

one-hybrid fitness for binding parS DNA, 0.983:
RMLC

one-hybrid fitness for binding parS DNA, 0.952:
RLWC

one-hybrid fitness for binding parS DNA, 0.833:
RKGS

one-hybrid fitness for binding parS DNA, 0.443:
RTVY

one-hybrid fitness for binding parS DNA, 0.938:
RLAT

one-hybrid fitness for binding parS DNA, 0.916:
RVAT

one-hybrid fitness for binding parS DNA, 0.24:
IFWT

one-hybrid fitness for binding parS DNA, 0.351:
RMNM

one-hybrid fitness for binding parS DNA, 0.477:
RIGN

one-hybrid fitness for binding parS DNA, 0.867:
RMRC

one-hybrid fitness for binding parS DNA, 0.469:
RIVY

one-hybrid fitness for binding parS DNA, 0.946:
RSVS

one-hybrid fitness for binding parS DNA, 1.03:
RMYG

one-hybrid fitness for binding parS DNA, 0.435:
RFGN

one-hybrid fitness for binding parS DNA, 0.412:
RSWN
RAVY

one-hybrid fitness for binding parS DNA, 0.89:
RTKY

one-hybrid fitness for binding parS DNA, 0.449:
RMSN

one-hybrid fitness for binding parS DNA, 0.495:
RMEA

one-hybrid fitness for binding parS DNA, 0.988:
RMGS

one-hybrid fitness for binding parS DNA, 0.955:
RCIG

one-hybrid fitness for binding parS DNA, 0.984:
RMWC

one-hybrid fitness for binding parS DNA, 0.374:
RMHM

one-hybrid fitness for binding parS DNA, 0.651:
RMYA

one-hybrid fitness for binding parS DNA, 0.518:
RHKY

one-hybrid fitness for binding parS DNA, 0.269:
RMHF

one-hybrid fitness for binding parS DNA, 0.62:
RIAA

one-hybrid fitness for binding parS DNA, 0.342:
RLWM
RSVN

one-hybrid fitness for binding parS DNA, 0.813:
RTKC

one-hybrid fitness for binding parS DNA, 0.529:
RIFA

one-hybrid fitness for binding parS DNA, 0.695:
RRSN

one-hybrid fitness for binding parS DNA, 0.929:
RTVC

one-hybrid fitness for binding parS DNA, 0.225:
RMYR

one-hybrid fitness for binding parS DNA, ≤ 0.2:
ENRN
TWCR
THVD
RMWL
REWC
RSWH
RPWC
LRIP
LILQ
ENVC
PHDG
NQKT
QLHL
SRVM
CYAS
LQFE
YSKG
TVTW
LNPP
GYPI
RLFQ
RLAK
RLFR
RLAQ
SNGD
SLHC
QQSF
CLAL
LSRM
SMQP
RRSR
RRSD
RRSP
RRSH
EKER
TCNL
QSVW
TGSG
MLIG
TASY
GFDT
RDST
RPST
REST
PKQP
RNAD
RNAH
RNFD
KHDT
WNNG
RVAR
SPGM
RMRD
RMYK
RMCR
LSPY
LVGR
GTAK
ELGD
QSMI
EQMT
IWTC
GPTP
PHIN
LTQT
RDMK
TFCT
RMLL
RMLR
THQL
DMYA
NMRA
QQDP
GWES
REIG
RDIG
RPIG
PLWA
FGAE
KGTY
VTTC
MCDS
TPPY
HNSC
RMGH
RMDH
SGDY
SKDT
VGNC
RNAF
FYKS
RLMI
SYAC
QDNF
CRIC
DYAR
QGFS
TIDG
QNGG
NVIK
RMNR
RMRL
PVDG
TFGE
DQLH
HHQA
RPVS
RCVH
RSVP
RDPY
NTKG
RMDK
RMNE
KILI
PNVW
STNR
QRCN
DTKC
RTKK
RTVR
TIRR
RNYV
LASP
DNAR
QMYE
NIAA
DIAA
PPGC
WPHF
EGPL
RVND
RVDP
NYLV
NSCK
IGDM
LLDM
NKNA
TAPI
IGRG
CPMT
RPKY
QPIK
KIKS
KKAL
YKKT
ALMT
EPHL
FFHG
FQRT
GLWL
GYNP
PKHV
LGGC
RDKY
SFKY
QMIF
VKTF
YLRV
VMPR
CRLW
GEYT
RAPY
KEPT
QTVF
RIKP
RIKD
RIVP
RIVD
NSRE
AKIQ
TIGL
RAGD
RPGS
RCGP
RMGD
SGNV
PNMM
SVIY
CGSR
AIHE
NKPL
WVGM
CMEW
NDFI
KPTT
WGPD
RHGD
RTGD
RIGP
RKGD
NELG
VCTS
QDQT
APQI
TGHY
LTYE

one-hybrid fitness for binding parS DNA, 0.915:
RVNS

one-hybrid fitness for binding parS DNA, 0.945:
RCGS

one-hybrid fitness for binding parS DNA, 0.974:
RVDS

one-hybrid fitness for binding parS DNA, 1.02:
RCVS

one-hybrid fitness for binding parS DNA, 0.838:
RLFT

one-hybrid fitness for binding parS DNA, 0.856:
RRKY

one-hybrid fitness for binding parS DNA, 0.889:
RMDC

one-hybrid fitness for binding parS DNA, 0.653:
RRSS

one-hybrid fitness for binding parS DNA, 0.962:
RMRG

one-hybrid fitness for binding parS DNA, 0.416:
RVNN

one-hybrid fitness for binding parS DNA, 0.92:
RTGS

one-hybrid fitness for binding parS DNA, 0.985:
RMCC

one-hybrid fitness for binding parS DNA, 0.507:
RSPG

one-hybrid fitness for binding parS DNA, 0.363:
RVFM
RHGN

one-hybrid fitness for binding parS DNA, 0.245:
RFGH

one-hybrid fitness for binding parS DNA, 0.259:
RVAF

one-hybrid fitness for binding parS DNA, 0.822:
RSIG
RIKS

one-hybrid fitness for binding parS DNA, 0.847:
RSWC

one-hybrid fitness for binding parS DNA, 0.999:
RMNG

one-hybrid fitness for binding parS DNA, 0.255:
RLWF

one-hybrid fitness for binding parS DNA, 0.375:
RMDN

one-hybrid fitness for binding parS DNA, 0.327:
RSSM

one-hybrid fitness for binding parS DNA, 0.782:
RMKY

one-hybrid fitness for binding parS DNA, 0.569:
RFKY

one-hybrid fitness for binding parS DNA, 0.834:
RKNA

one-hybrid fitness for binding parS DNA, 0.438:
RHYY
RMVY

one-hybrid fitness for binding parS DNA, 0.609:
RSKY

one-hybrid fitness for binding parS DNA, 0.217:
RMCF

one-hybrid fitness for binding parS DNA, 0.959:
RCWC
RIGS

one-hybrid fitness for binding parS DNA, 0.914:
RNAS

one-hybrid fitness for binding parS DNA, 0.465:
RLVY

one-hybrid fitness for binding parS DNA, 0.205:
RMYQ

one-hybrid fitness for binding parS DNA, 0.883:
RSST

one-hybrid fitness for binding parS DNA, 0.204:
RMSP

one-hybrid fitness for binding parS DNA, 0.765:
RMRA

one-hybrid fitness for binding parS DNA, 0.429:
RKGN

one-hybrid fitness for binding parS DNA, 0.989:
RAGS

one-hybrid fitness for binding parS DNA, 0.37:
RSVY

one-hybrid fitness for binding parS DNA, 0.492:
RKKY

one-hybrid fitness for binding parS DNA, 0.256:
RNFN

one-hybrid fitness for binding parS DNA, 0.993:
RMGG

one-hybrid fitness for binding parS DNA, 0.261:
RMRH

one-hybrid fitness for binding parS DNA, 0.235:
RMGP

one-hybrid fitness for binding parS DNA, 0.536:
RKDA

one-hybrid fitness for binding parS DNA, 0.747:
RIKY

one-hybrid fitness for binding parS DNA, 0.354:
RHVY

one-hybrid fitness for binding parS DNA, 0.289:
RMYF

one-hybrid fitness for binding parS DNA, 0.368:
RMRF

one-hybrid fitness for binding parS DNA, 0.704:
RLKY

one-hybrid fitness for binding parS DNA, 0.956:
RMSC

one-hybrid fitness for binding parS DNA, 0.371:
RVDN

one-hybrid fitness for binding parS DNA, 0.453:
RMGN

one-hybrid fitness for binding parS DNA, 0.448:
RAGN

one-hybrid fitness for binding parS DNA, 0.44:
RTGN

one-hybrid fitness for binding parS DNA, 0.247:
RRVY

one-hybrid fitness for binding parS DNA, 0.467:
RMNN

one-hybrid fitness for binding parS DNA, 0.301:
RFVY
